The nature of test [1]: antimalarial activity against Dd2 strain (AID 2302;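 active = growth inhibition above 50% at the single 2 µM test dose, taken to imply half-maximal potency below 2 µM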;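 also: 0% = DMSO untreated growth and 100% = chloroquine plus artemisinin killed control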). Conditions: P. falciparum Dd2 in RBCs, LDH growth readout, 72 h; at 2 µM; stronger effect = higher value.
A short description of test [2]: HepG2 cytotoxicity, primary screen, cytotoxicity control for P. falciparum antimalarial project, cell-based, ATP luminescence (AID 2303;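 active = inhibition above 50%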;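 also: 0% = DMSO wells and 100% = digitonin-killed cells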). To be noted: HepG2 viability, 24-48 h, at 10 µM, stronger effect = higher value.
Test [3] addresses L-lactate dehydrogenase (Plasmodium falciparum (isolate CDC / Honduras)) (UniProt Q27743). Put plainly: PfLDH activity inhibition – cell lysate, 3D7 strain, counter-screen for P. falciparum growth inhibition project (AID 2304).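 Also: 0% = vehicle and 100% = reference inhibitor.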 To be noted: P. falciparum 3D7 crude extract, LDH APAD/NBT absorbance; at 2 µM; stronger effect = higher value.
Test [4] is described as follows: inhibition of 3D7 malaria parasite growth – strain 3D7 (AID 2306).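 Also: 0% = DMSO wells and 100% = chloroquine plus artemisinin control wells.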 To be noted: P. falciparum 3D7 erythrocytic growth, LDH absorbance, 72 h; at 2 µM; stronger effect = higher value.
For test [5], the target named is Calcium-dependent protein kinase 1 (Plasmodium falciparum (isolate 3D7)) (UniProt P62344). Put plainly: PfCDPK1 kinase inhibitors, biochemical, TCAMS library (AID 1159585; cut-off not given, nearly all actives have IC50 up to about 0.98 µM;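 also: inhibitors leave more ATP so luminescence rises with inhibition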). Conditions: recombinant PfCDPK1, Kinase-Glo ATP depletion luminescence. A general note: In Kinase-Glo more light means more ATP remaining.
Chain of Calcium-dependent protein kinase 1 (Plasmodium falciparum (isolate 3D7)) (P62344 whole entry, looked up): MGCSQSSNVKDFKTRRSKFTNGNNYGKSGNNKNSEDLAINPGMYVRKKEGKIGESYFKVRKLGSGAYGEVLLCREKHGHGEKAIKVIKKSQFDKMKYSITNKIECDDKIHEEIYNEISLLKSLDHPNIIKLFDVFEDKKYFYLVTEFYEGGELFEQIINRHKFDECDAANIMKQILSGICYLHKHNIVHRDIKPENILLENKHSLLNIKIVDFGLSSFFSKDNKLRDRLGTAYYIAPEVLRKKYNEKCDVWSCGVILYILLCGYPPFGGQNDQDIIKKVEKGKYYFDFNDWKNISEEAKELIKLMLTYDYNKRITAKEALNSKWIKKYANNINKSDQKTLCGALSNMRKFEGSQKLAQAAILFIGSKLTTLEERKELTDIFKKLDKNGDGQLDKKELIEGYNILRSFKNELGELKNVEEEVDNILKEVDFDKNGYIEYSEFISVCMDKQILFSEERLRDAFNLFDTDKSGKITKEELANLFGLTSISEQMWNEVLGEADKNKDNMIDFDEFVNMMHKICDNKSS
Test [6] concerns the target Plasmodium falciparum protein kinase 6 (PK6, PF3D7_1337100) (UniProt Q8IDW1). Put plainly: PfPK6 kinase inhibitors, biochemical, TCAMS library (AID 1159586). To be noted: recombinant PfPK6, Kinase-Glo ATP depletion luminescence.
The target in test [7] is Protein kinase 7 (PK7), Plasmodium falciparum 3D7 (PF3D7_0213400) (UniProt Q7YTF7). The test is described as follows: inhibition of Plasmodium PK7 catalytic activity – biochemical, TCAMS antimalarial set, Kinase-Glo luminescence (AID 1159587). To be noted: recombinant PfPK7, Kinase-Glo ATP depletion luminescence.
Chain of Protein kinase 7 (PK7), Plasmodium falciparum 3D7 (PF3D7_0213400) (Q7YTF7 1-343): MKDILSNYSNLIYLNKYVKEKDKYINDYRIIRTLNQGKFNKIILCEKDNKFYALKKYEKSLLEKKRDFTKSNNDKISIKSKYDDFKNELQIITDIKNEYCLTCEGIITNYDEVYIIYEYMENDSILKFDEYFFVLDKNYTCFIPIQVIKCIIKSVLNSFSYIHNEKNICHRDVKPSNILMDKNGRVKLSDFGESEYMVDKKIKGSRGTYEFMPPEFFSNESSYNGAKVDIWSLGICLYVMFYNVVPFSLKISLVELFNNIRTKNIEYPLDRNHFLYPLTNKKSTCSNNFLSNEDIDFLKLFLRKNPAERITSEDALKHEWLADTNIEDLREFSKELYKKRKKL
The target of test [8] is Calcium-dependent protein kinase 4 (Plasmodium falciparum (isolate 3D7)) (UniProt Q8IBS5). The test is described as follows: PfCDPK4 kinase inhibitors, biochemical, TCAMS library (AID 1159588; cut-off not given, nearly all actives have IC50 up to about 0.91 µM). To be noted: recombinant PfCDPK4, Kinase-Glo ATP depletion luminescence.
Chain of Calcium-dependent protein kinase 4 (Plasmodium falciparum (isolate 3D7)) (Q8IBS5 whole entry, looked up): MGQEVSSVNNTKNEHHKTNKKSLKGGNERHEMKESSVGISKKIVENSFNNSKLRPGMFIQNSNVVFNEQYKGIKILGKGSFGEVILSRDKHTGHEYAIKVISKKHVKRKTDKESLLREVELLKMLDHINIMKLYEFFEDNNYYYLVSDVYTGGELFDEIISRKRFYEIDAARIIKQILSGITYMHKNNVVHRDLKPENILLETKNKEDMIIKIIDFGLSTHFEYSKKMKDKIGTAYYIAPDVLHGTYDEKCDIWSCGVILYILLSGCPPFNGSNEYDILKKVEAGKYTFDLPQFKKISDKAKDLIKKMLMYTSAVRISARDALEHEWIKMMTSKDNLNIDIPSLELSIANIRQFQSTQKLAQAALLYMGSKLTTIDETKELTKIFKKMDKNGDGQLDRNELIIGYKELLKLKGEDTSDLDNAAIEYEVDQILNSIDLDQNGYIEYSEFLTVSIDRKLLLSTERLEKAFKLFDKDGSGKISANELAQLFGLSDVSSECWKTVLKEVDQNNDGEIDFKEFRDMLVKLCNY

A number with no mark means an inactive call. For some assays here: Entries with a potency or affinity are not part of this list. Active and inactive are the calls of the source. Unless noted, no rule for the calls is given here.

Chain of Plasmodium falciparum protein kinase 6 (PK6, PF3D7_1337100) (Q8IDW1 1-305): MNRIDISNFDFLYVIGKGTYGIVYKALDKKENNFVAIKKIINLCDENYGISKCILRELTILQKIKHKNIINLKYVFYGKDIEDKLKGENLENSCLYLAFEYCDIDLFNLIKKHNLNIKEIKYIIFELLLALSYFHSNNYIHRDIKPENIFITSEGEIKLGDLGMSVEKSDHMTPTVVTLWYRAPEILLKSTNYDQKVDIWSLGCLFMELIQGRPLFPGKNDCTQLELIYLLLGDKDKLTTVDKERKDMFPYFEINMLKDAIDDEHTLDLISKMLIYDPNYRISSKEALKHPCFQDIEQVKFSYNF
Chain of L-lactate dehydrogenase (Plasmodium falciparum (isolate CDC / Honduras)) (Q27743 whole entry, looked up): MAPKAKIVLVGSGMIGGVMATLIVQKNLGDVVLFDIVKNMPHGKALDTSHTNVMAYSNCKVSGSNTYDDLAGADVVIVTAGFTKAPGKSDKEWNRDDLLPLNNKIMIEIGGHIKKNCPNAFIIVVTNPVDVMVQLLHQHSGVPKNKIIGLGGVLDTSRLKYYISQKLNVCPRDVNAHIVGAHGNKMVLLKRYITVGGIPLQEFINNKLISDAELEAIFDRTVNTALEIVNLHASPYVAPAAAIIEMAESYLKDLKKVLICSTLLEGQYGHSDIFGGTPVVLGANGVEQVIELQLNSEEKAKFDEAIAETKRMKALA

Regarding `CCc1cccc(NC(=O)c2ccc(CN3CCCN(CC4CCCCC4)CC3)cc2)c1`, the values for the growth inhibition in test [1] and in test [4] were 36% and 84% (active), respectively. The inhibition in test [2] is 44%; in test [3], 0%. The result in test [5], in test [6], in test [7] and in test [8] was inactive.

In the case of `CN(C)CCC1CCN(CCS(=O)(=O)c2cccc(Nc3ncc(-c4cccc(F)c4)cn3)c2)CC1`, the growth inhibition in test [1] is 12%; in test [4], 96% (active). The results for the inhibition in test [2] and in test [3] were 59% (active) and -2%, respectively. Besides, the outcome in test [5], in test [6], in test [7] and in test [8] was inactive.

With `Nc1ccnc2ccc(OCCCCCCc3ccccc3)cc12`, the results for the growth inhibition in test [1] and in test [4] were 99% (active) and 100% (active), respectively. In addition, the inhibition in test [2] was 96% (active); in test [3] it was 1%. For the same compound, the result in test [5], in test [6], in test [7] and in test [8] was inactive.

`Cc1cccc2[nH]c(-c3ccc(-c4ccc(NC(=O)Nc5ccc(F)c(F)c5F)cc4)cc3)nc12`: the results for the growth inhibition in test [1] and in test [4] were 97% (active) and 100% (active), respectively. The inhibition in test [2] is 51% (active); in test [3], -1%. Moreover, the outcome in test [5], in test [6], in test [7] and in test [8] was inactive.

For `COc1ccc(Nc2ncc3c(-c4cccc(NC(=O)Cc5cccnc5)c4)c[nH]c3n2)cc1OC`, the results for the growth inhibition in test [1] and in test [4] were 85% (active) and 98% (active), respectively. Moreover, the inhibition is 27% in test [2] and 1% in test [3]. The result in test [5], in test [6], in test [7] and in test [8] was inactive.

For `Cc1cc(C)c(O)c(-c2cc(C(=O)Nc3ccc(S(=O)(=O)N4CC(C)OC(C)C4)cc3)[nH]n2)c1` (configuration not stated), the growth inhibition is 16% in test [1] and 95% (active) in test [4]. Also, the inhibition was 31% in test [2] and -1% in test [3]. The outcome in test [5], in test [6], in test [7] and in test [8] was inactive.

For the compound `CC1CCCN(S(=O)(=O)c2ccc(NC(=O)c3cc(-c4ccccc4O)n[nH]3)cc2)C1` (configuration not stated), the growth inhibition was 49% in test [1] and 93% (active) in test [4]. Also, the results for the inhibition in test [2] and in test [3] were 12% and 3%, respectively. Further, the outcome in test [5], in test [6], in test [7] and in test [8] was inactive.

For `O=[N+]([O-])c1ccc2nc(Nc3ccc(Cl)c(Cl)c3)c(Nc3ccc(Cl)c(Cl)c3)nc2c1`, the results for the growth inhibition in test [1] and in test [4] were 99% (active) and 101% (active), respectively. Further, the inhibition in test [2] was 1%; in test [3] it was 3%. Also, the result in test [5], in test [6], in test [7] and in test [8] was inactive.

With `OC(CNCc1ccccc1)c1cc(OCc2ccccc2)cc(OCc2ccccc2)c1` (configuration not stated), the growth inhibition in test [1] was 76% (active); in test [4], 98% (active). Besides, the inhibition in test [2] was -14%; in test [3], 3%. The result in test [5], in test [6], in test [7] and in test [8] was inactive.

With `COc1ccc(CNCc2ccccc2)cc1-c1ccc(S(=O)(=O)NCCN2CCCC2)c(F)c1`, the growth inhibition in test [1] is 42%; in test [4], 87% (active). Besides, the results for the inhibition in test [2] and in test [3] were 29% and 5%, respectively. For the same compound, the result in test [5], in test [6], in test [7] and in test [8] was inactive.

In the case of `O=C(NC1CC1)c1ccc(Cn2c(SCc3cccc([N+](=O)[O-])c3)nc3ccccc3c2=O)cc1`, the growth inhibition is 65% (active) in test [1] and 91% (active) in test [4]. Also, the results for the inhibition in test [2] and in test [3] were 12% and 1%, respectively. Further, the result in test [5], in test [6], in test [7] and in test [8] was inactive.

With `COc1ccc(C=NNc2cc(C)nc3ccccc23)c(OC)c1`, the results for the growth inhibition in test [1] and in test [4] were 94% (active) and 101% (active), respectively. For the same compound, the inhibition in test [2] is 24%; in test [3], -2%. For the same compound, the outcome in test [5], in test [6], in test [7] and in test [8] was inactive.

As to `CC(=O)Nc1ncc(C(=O)Nc2cccc(-c3ccc(-c4nc5c(C)cccc5[nH]4)cc3)c2)s1`, the growth inhibition is 78% (active) in test [1] and 101% (active) in test [4]. The inhibition is 69% (active) in test [2] and 3% in test [3]. Further, the result in test [5], in test [6], in test [7] and in test [8] was inactive.

On to `O=C(Nc1ccc(Cl)cc1C(=O)Nc1cccc(F)c1)c1ccc([N+](=O)[O-])cc1`, for which the growth inhibition in test [1] was 54% (active); in test [4] it was 89% (active). Besides, the inhibition in test [2] is 10%; in test [3], 0%. The outcome in test [5], in test [6], in test [7] and in test [8] was inactive.

Turning to `O=C(NCCN1CCOCC1)c1csc(C2CCCN(C(=O)c3ccc(O)c(-c4cc(Cl)cc(Cl)c4)c3)C2)n1` (configuration not stated), the growth inhibition in test [1] is 50% (active); in test [4], 97% (active). In addition, the results for the inhibition in test [2] and in test [3] were 12% and 6%, respectively. In addition, the result in test [5], in test [6], in test [7] and in test [8] was inactive.

Consider `CN1CCN(c2cc3c(cc2Br)CCN3C(=O)Nc2ccc(-c3cnc4ccccc4c3)cc2)CC1`, for which the growth inhibition was 79% (active) in test [1] and 99% (active) in test [4]. The inhibition was 100% (active) in test [2] and 3% in test [3]. Further, the outcome in test [5], in test [6], in test [7] and in test [8] was inactive.

Turning to `NC1=NC2(CCCC2)C(c2ccc(Cl)c(Cl)c2)C(N)=N1` (configuration not stated), the growth inhibition in test [1] was 3%; in test [4], 92% (active). Moreover, the inhibition is 7% in test [2] and -1% in test [3]. For the same compound, the result in test [5], in test [6], in test [7] and in test [8] was inactive.

Regarding `CS(=O)(=O)c1ccc2nc(-c3cc(-c4cccc(F)c4)cnc3N)[nH]c2c1`, the growth inhibition in test [1] was 71% (active); in test [4] it was 102% (active). The results for the inhibition in test [2] and in test [3] were 33% and 4%, respectively. The outcome in test [5], in test [6], in test [7] and in test [8] was inactive.

With `CCCCN(Cc1cc(Cl)c(OCC)c(OC)c1)c1ccc(C(O)(C(F)(F)F)C(F)(F)F)cc1`, the growth inhibition is 97% (active) in test [1] and 92% (active) in test [4]. Besides, the inhibition is 5% in test [2] and -6% in test [3]. The result in test [5], in test [6], in test [7] and in test [8] was inactive.

One may read the inhibition as the relative decrease from the control value, in per cent.

Source of the values: PubChem BioAssay.
